Test results reported in PubChem BioAssay (Tox21).
Inconclusive results are not listed. Entries that show only a call come without a potency. Values without a mark were called inactive. Activity calls are given as the source filed them. Calls come from the whole dose curve; as a rule, active = well fitted inhibition curve with a large enough effect in the repeat runs; inconclusive = weak or mixed curves; inactive = no such curve, though single readings can be large or run the other way.

molecular target: Estrogen receptor (Homo sapiens) (UniProt P03372); assay: qHTS assay to identify small molecule antagonists of the estrogen receptor alpha (ER-alpha) signaling pathway using the BG1 cell line in the presence of 0.1 nM 17-beta-estradiol (AID 1259244); details: VM7Luc4E2 (BG1) ERE-luciferase, antagonist mode, 0.1 nM E2, 22 h; series mostly up to 92.4 µM; note: nearly all actives have a fitted effect of over 50% in size
Sequence (P03372 whole entry, looked up): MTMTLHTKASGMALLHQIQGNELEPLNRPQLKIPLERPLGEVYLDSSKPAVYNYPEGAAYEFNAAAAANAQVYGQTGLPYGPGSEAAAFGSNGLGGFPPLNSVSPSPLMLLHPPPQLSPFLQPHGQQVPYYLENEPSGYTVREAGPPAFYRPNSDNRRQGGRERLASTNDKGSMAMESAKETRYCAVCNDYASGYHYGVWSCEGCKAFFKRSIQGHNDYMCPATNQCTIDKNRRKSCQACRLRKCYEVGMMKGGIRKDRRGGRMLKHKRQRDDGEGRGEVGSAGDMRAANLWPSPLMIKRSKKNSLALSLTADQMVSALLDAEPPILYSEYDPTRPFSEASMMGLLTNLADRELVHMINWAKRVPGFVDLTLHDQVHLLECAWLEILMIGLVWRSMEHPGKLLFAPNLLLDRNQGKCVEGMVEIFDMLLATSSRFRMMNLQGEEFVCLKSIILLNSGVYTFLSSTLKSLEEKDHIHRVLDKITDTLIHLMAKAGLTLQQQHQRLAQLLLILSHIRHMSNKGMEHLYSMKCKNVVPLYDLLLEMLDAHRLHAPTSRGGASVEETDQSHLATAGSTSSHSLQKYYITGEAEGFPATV
Source text: National Center for Advancing Translational Sciences [NCATS]
NIH Chemical Genomics Center [NCGC]
U.S. Environmental Protection Agency [EPA]
National Institutes of Environmental Health Sciences [NIEHS]
National Toxicology Program [NTP]
U.S. Food and Drug Administration [FDA]
Estrogen receptor (ER), a member of the nuclear hormone receptor plays an important role in development, metabolic homeostasis and reproduction. Two subtypes of ER, ER-alpha and ER-beta, have similar expression patterns with some uniqueness in both types. Endocrine disrupting chemicals (EDCs) and their interactions with steroid hormone receptors like ER causes disruption of normal endocrine function. Therefore, it is important to understand the effect of environmental chemicals in ER signaling pathway. For identifying ER antagonists, VM7Luc4E2 cell line was used to screen against Tox21 compound libraries.
VM7Luc4E2 cell line (provided by Denison MS, University of California) endogenously express full-length ER-alpha and is stably transfected with a plasmid containing four estrogen responsive elements (ERE) upstream of a luciferase reporter gene. The current screening for identification of ER-alpha inhibitors against Tox21 compound libraries used lower concentration (0.1 nM) of 17beta-Estradiol as a stimulator.
Tox21 Assay Protocol Summary:
VM7Luc4E2 cells were cultured in phenol red free assay medium containing 10% charcoal stripped FBS for 5 days prior to the assay. The cells were dispensed at 4,000 cells/well in 4 uL of assay medium into white wall/solid-bottom 1536-well plates (Corning Life Sciences, Corning, NY) using a Multidrop Combi (ThermoFisher Scientific, Waltham, MA) dispenser. After the assay plates were incubated at 37C and 5% CO2 for 24 hr, 23 nL of compounds dissolved in DMSO, positive controls or DMSO only was transferred to the assay plates by a Pintool station (Kalypsys, San Diego, CA). The transfer of compounds was followed by the addition of 1 uL of 0.1 nM (final concentration) agonist (17beta-Estradiol)/assay medium using a Flying Reagent Dispenser (FRD, Aurora Discovery, San Diego, CA). The plates were incubated at 37C and 5% CO2 for 22 hr. For luciferase reporter gene assay, 4 uL of ONE-Glo reagent (Promega Corporation, Madison, WI) was added to each well using the FRD and after 30 min incubation at room temperature luminescence intensity was measured using ViewLux plate reader (PerkinElmer, Shelton, CT).
Potency is the fitted concentration of half-maximal effect.

Q: How did the Potency turn out when `Cc1cc([N+](=O)[O-])ccc1N` was run?
A: The Potency was “inactive”.

Q: For `CC(C)(O)CCc1ccccc1`, which Potency is on record?
A: Its Potency is “inactive”.

Q: How did the activity change, negative = inhibition turn out when `CCCCCCCCCCCCCCN(C)C` was run?
A: Its activity change, negative = inhibition is 15.5% [at 19 µM].

Q: Which Potency does the source give for `CS(=O)(=O)c1ccc([C@@H](C[C@H]2CCC(=O)C2)C(=O)Nc2cnccn2)cc1Cl` here?
A: Its Potency is “inactive”.

Q: With `O=[N+]([O-])C1(Br)COCOC1` as the compound, how does the Potency read?
A: The Potency was “inactive”.

Q: `CC(C)(C)S` was tested. Which Potency did it give?
A: Its Potency is “inactive”.

Q: Which Potency does the source give for `O=CNNC=O` here?
A: The Potency was “inactive”.

Q: With `Nc1cccc2c(N)cccc12` as the compound, how does the Potency read?
A: Its Potency is 20.5 µM (active).

Q: With `O=C(Oc1ccccc1)c1ccc2ccccc2c1O` as the compound, how does the Potency read?
A: Its Potency is “inactive”.

Q: `CC1CCc2nccnc21` (stereo not given) was tested. Which Potency did it give?
A: Its Potency is “inactive”.

Q: `Cc1ccc(NC(=O)N(C)C)cc1NC(=O)N(C)C` was tested. Which Potency did it give?
A: Its Potency is “inactive”.

Q: For `CC(C)(C(=O)c1cccnc1)c1cccnc1`, which Potency is on record?
A: Its Potency is “inactive”.

Q: How did the Potency turn out when `Nc1nc2ccc(OC(F)(F)F)cc2s1` was run?
A: The Potency was “inactive”.

Q: `CC(C)COC(=O)COc1cc(Cl)c(Cl)cc1Cl` was tested. Which Potency did it give?
A: The Potency was “inactive”.

Q: How did the Potency turn out when `CCN(CC)CCNC(=O)c1cc(Cl)c(N)cc1OC` was run?
A: The Potency was “inactive”.

Q: With `[Cl][Nd]([Cl])[Cl]` as the compound, how does the Potency read?
A: The Potency was “inactive”.

Q: With `CC(C)c1ccc(C#N)cc1` as the compound, how does the Potency read?
A: Its Potency is “inactive”.

Q: With `CC(=O)OCCC(C)CC(C)(C)C` (stereo not given) as the compound, how does the Potency read?
A: Its Potency is “inactive”.

Q: Which Potency does the source give for `BrC(Br)C(Br)Br` here?
A: The Potency was “inactive”.

Q: Which Potency does the source give for `CN(C)CC/C=C1\c2ccccc2Sc2ccc(Cl)cc21` here?
A: The Potency was “inactive”.

Q: How did the Potency turn out when `O=C(O)CNC(=O)c1ccccc1I` was run?
A: Its Potency is “inactive”.

Q: Which Potency does the source give for `O=c1[nH]c2cc(C(F)(F)F)c(N3CCOCC3)cc2n(CP(=O)(O)O)c1=O` here?
A: Its Potency is “inactive”.

Q: `Cc1ccc(Nc2c(F)cccc2Cl)c(CC(=O)O)c1` was tested. Which Potency did it give?
A: The Potency was “inactive”.

Q: With `O=C(NC(Cc1cc(=O)[nH]c2ccccc12)C(=O)O)c1ccc(Cl)cc1` (stereo not given) as the compound, how does the Potency read?
A: The Potency was “inactive”.

Q: How did the Potency turn out when `COc1ccc(-c2cc(=S)ss2)cc1` was run?
A: Its Potency is “inactive”.

Q: With `NC(=O)CCCCC(N)=O` as the compound, how does the Potency read?
A: The Potency was “inactive”.

Q: With `CCN(Cc1cccc(S(=O)(=O)O)c1)c1ccc(C(=C2C=CC(=[N+](CC)Cc3cccc(S(=O)(=O)O)c3)C=C2)c2ccccc2S(=O)(=O)[O-])cc1` as the compound, how does the Potency read?
A: Its Potency is 12.2 µM (active).

Q: Which Potency does the source give for `CC[C@H]1OC(=O)[C@H](C)[C@@H](O[C@H]2C[C@@](C)(OC)[C@@H](O)[C@H](C)O2)[C@H](C)[C@@H](O[C@@H]2O[C@H](C)C[C@H](N(C)C)[C@H]2O)[C@](C)(O)C[C@@H](C)/C(=N\OCOCCOC)[C@H](C)[C@@H](O)[C@]1(C)O` here?
A: The Potency was “inactive”.

Q: How did the Potency turn out when `O=P(O)(O)Oc1ccccc1` was run?
A: The Potency was “inactive”.

Q: How did the Potency turn out when `O=C1[C@@H]2[C@H]3CC[C@H](C3)[C@@H]2C(=O)N1CCCCN1CCN(c2ncccn2)CC1` was run?
A: The Potency was “inactive”.

Q: How did the activity change, negative = inhibition turn out when `CC1=CC[C@@H]2C[C@H]1C2(C)C` was run?
A: Its activity change, negative = inhibition is 11.8% [at 19 µM].

Q: `CCN(CC)c1cccc(O)c1` was tested. Which Potency did it give?
A: Its Potency is “inactive”.

Q: Which Potency does the source give for `CC(C)N=C=NC(C)C` here?
A: The Potency was “inactive”.

Q: For `CCCCC[C@H](O)/C=C/[C@H]1[C@H](O)CC(=O)[C@@H]1C/C=C\CCCC(=O)O`, which Potency is on record?
A: Its Potency is “inactive”.

Q: Which Potency does the source give for `CCOC(=O)c1ccc(NC(=O)CN2CCCCC2)cc1` here?
A: Its Potency is “inactive”.

Q: For `CCC(C)(C)C(=O)O`, which Potency is on record?
A: Its Potency is “inactive”.

Q: `O=C(O)c1cccc(Oc2ccccc2)c1` was tested. Which Potency did it give?
A: Its Potency is “inactive”.

Q: For `CC(C)C(O)C(C)(C)CO` (stereo not given), which Potency is on record?
A: Its Potency is 9.99 µM (active).

Q: For `COc1ccc(-c2cc(C(F)F)nn2-c2ccc(S(N)(=O)=O)cc2)cc1F`, which Potency is on record?
A: The Potency was “inactive”.

Q: `COC(OC)OC` was tested. Which Potency did it give?
A: Its Potency is “inactive”.
